Test results as given in PubChem BioAssay AID1159580 (chemical genetic matrix, 2015).
Among all 5,500 compounds or so, about 2,000 (36%) were called active. Inconclusive results (about 18%) are left out. The list shows a part of the results. Unmarked numbers belong to inactive results. No stated cut-off is given here; in the data, active means normalized growth mostly below about 0.91 (no sharp cut-off); inconclusive means no clear call, values can overlap the other calls; inactive means mostly above about 0.92.

Assay: chemical genetic growth profiling, strain panel (AID 1159580);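 further: tested at 20 µM; growth read once vehicle control cultures reached saturation at 30 °C; 1 = growth at the plate median or of vehicle wells; lower values mean less growth of the strain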
Conditions: S. cerevisiae deletion strains, growth OD

## Oc1c(Cl)cc(Cl)cc1/C=N\NC(=S)Nc1cc(C(F)(F)F)cc(C(F)(F)F)c1
Locus YAR019C, strain CDC15, active compounds read low
  normalized growth: 0.815 (active)
Locus YBL105C, strain PKC1, active compounds read low
  normalized growth: 0.899 (active)
Locus YBR135W, strain CKS1, active compounds read low
  normalized growth: 0.884 (active)
Locus YBR136W, strain MEC1, active compounds read low
  normalized growth: 0.888 (active)
Locus YBR160W, strain CDC28, active compounds read low
  normalized growth: 0.893 (active)
Locus YDL017W, strain CDC7, active compounds read low
  normalized growth: 0.889 (active)
Locus YDL028C, strain MPS1, active compounds read low
  normalized growth: 0.878 (active)
Locus YDL101C, strain DUN1, active compounds read low
  normalized growth: 0.922
Locus YDL108W, strain KIN28, active compounds read low
  normalized growth: 0.88 (active)
Locus YDL132W, strain cdc53, active compounds read low
  normalized growth: 0.811 (active)
Locus YDL214C, strain PRR2, active compounds read low
  normalized growth: 0.179 (active)
Locus YDR052C, strain DBF4, active compounds read low
  normalized growth: 0.894 (active)
Locus YDR054C, strain cdc34, active compounds read low
  normalized growth: 0.491 (active)
Locus YDR226W, strain ADK1, active compounds read low
  normalized growth: 0.886 (active)
Locus YDR477W, strain SNF1, active compounds read low
  normalized growth: 0.285 (active)
Locus YER123W, strain YCK3, active compounds read low
  normalized growth: 0.158 (active)
Locus YER133W, strain GLC7, active compounds read low
  normalized growth: 0.338 (active)
Locus YFL009W, strain cdc4, active compounds read low
  normalized growth: 0.611 (active)
Locus YFL029C, strain CAK1, active compounds read low
  normalized growth: 0.784 (active)
Locus YFR003C, strain YPI1, active compounds read low
  normalized growth: 0.853 (active)
Locus YFR019W, strain FAB1, active compounds read low
  normalized growth: 0.111 (active)
Locus YFR028C, strain CDC14, active compounds read low
  normalized growth: 0.857 (active)
Locus YGR040W, strain KSS1, active compounds read low
  normalized growth: 0.35 (active)
Locus YGR052W, strain FMP48, active compounds read low
  normalized growth: 0.132 (active)
Locus YGR092W, strain DBF2, active compounds read low
  normalized growth: 0.0943 (active)
Locus YHR030C, strain SLT2, active compounds read low
  normalized growth: 0.126 (active)
Locus YHR079C, strain IRE1, active compounds read low
  normalized growth: 0.103 (active)
Locus YHR082C, strain KSP1, active compounds read low
  normalized growth: 0.151 (active)
Locus YHR205W, strain SCH9, active compounds read low
  normalized growth: 0.121 (active)
Locus YIL147C, strain SLN1, active compounds read low
  normalized growth: 0.887 (active)
Locus YJL095W, strain BCK1, active compounds read low
  normalized growth: 0.136 (active)
Locus YJL128C, strain PBS2, active compounds read low
  normalized growth: 0.905
Locus YJL157C, strain FAR1, active compounds read low
  normalized growth: 0.128 (active)
Locus YJR016C, strain ILV3, active compounds read low
  normalized growth: 0.722 (active)
Locus YJR066W, strain TOR1 (second series), active compounds read low
  normalized growth: 0.118 (active)
Locus YJR066W, strain TOR1, active compounds read low
  normalized growth: 0.119 (active)
Locus YKL048C, strain ELM1, active compounds read low
  normalized growth: 0.166 (active)
Locus YKL067W, strain YNK1, active compounds read low
  normalized growth: 0.137 (active)
Locus YKL101W, strain HSL1, active compounds read low
  normalized growth: 0.12 (active)
Locus YKL193C, strain SDS22, active compounds read low
  normalized growth: 0.858 (active)
Locus YKL203C, strain TOR2, active compounds read low
  normalized growth: 0.132 (active)
Locus YLR113W, strain HOG1, active compounds read low
  normalized growth: 0.171 (active)
Locus YLR133W, strain CKI1, active compounds read low
  normalized growth: 0.12 (active)
Locus YLR403W, strain SFP1, active compounds read low
  normalized growth: 0.159 (active)
Locus YML070W, strain DAK1, active compounds read low
  normalized growth: 0.116 (active)
Locus YMR001C, strain CDC5, active compounds read low
  normalized growth: 0.805 (active)
Locus YMR205C, strain PFK2 (second series), active compounds read low
  normalized growth: 0.157 (active)
Locus YMR277W, strain FCP1, active compounds read low
  normalized growth: 0.811 (active)
Locus YNL006W, strain LST8, active compounds read low
  normalized growth: 0.673 (active)
Locus YNL020C, strain ARK1, active compounds read low
  normalized growth: 0.117 (active)
Locus YNL161W, strain CBK1, active compounds read low
  normalized growth: 0.789 (active)
Locus YNL183C, strain NPR1, active compounds read low
  normalized growth: 0.245 (active)
Locus YNL207W, strain RIO2, active compounds read low
  normalized growth: 0.858 (active)
Locus YNL222W, strain SSU72, active compounds read low
  normalized growth: 0.885 (active)
Locus YNL307C, strain MCK1 (second series), active compounds read low
  normalized growth: 0.114 (active)
Locus YOL078W, strain AVO1, active compounds read low
  normalized growth: 0.856 (active)
Locus YOL136C, strain PFK27, active compounds read low
  normalized growth: 0.139 (active)
Locus YOR061W, strain CKA2, active compounds read low
  normalized growth: 0.114 (active)
Locus YOR119C, strain RIO1, active compounds read low
  normalized growth: 0.217 (active)
Locus YOR231W, strain MKK1, active compounds read low
  normalized growth: 0.128 (active)
Locus YOR329C, strain SCD5, active compounds read low
  normalized growth: 0.56 (active)
Locus YPL031C, strain PHO85, active compounds read low
  normalized growth: 0.163 (active)
Locus YPL153C, strain RAD53, active compounds read low
  normalized growth: 0.171 (active)
Locus YPL204W, strain HRR25, active compounds read low
  normalized growth: 0.121 (active)
Locus YPL209C, strain IPL1, active compounds read low
  normalized growth: 0.891 (active)
Locus YPL256C, strain CLN2, active compounds read low
  normalized growth: 0.158 (active)
Locus YPR025C, strain CCL1, active compounds read low
  normalized growth: 0.893 (active)
Locus YPR106W, strain ISR1, active compounds read low
  normalized growth: 0.922
Locus YPR111W, strain DBF20, active compounds read low
  normalized growth: 0.905
Strain NNK1, active compounds read low
  normalized growth: 0.272 (active)
Strain TSCII, active compounds read low
  normalized growth: 0.621 (active)
